The whole screen tested about 350,000 compounds, of which about 31,000 (8.9%) were called active. Inconclusive results (about 15%) are left out. The sample holds actives, similar compounds and a random draw of the others, so the mix is not that of the screen. A number with no mark means an inactive call. Calls follow the shape of the dose curve; as a rule, active = well fitted inhibition curve with a large enough effect; inconclusive = small, poorly fitted or top-dose-only effect; inactive = no such curve, though single readings can be large or run the other way.
% is scaled to controls: 0 for no effect and ±100 for the full control effect; potency is read from the fitted curve at half-maximal effect.

In this assay the target is Histone-lysine N-methyltransferase EHMT2 (Homo sapiens) (UniProt Q96KQ7). Description: qHTS Assay for Inhibitors of Histone Lysine Methyltransferase G9a. Also: nearly all actives have a fitted effect of over 75% in size. The settings on record: G9a H3K9 monomethylation, AlphaScreen, 2 h; series mostly up to 59 µM; activity, negative = inhibition: at the top concentration. In a few lines: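 G9a (20 nM) preincubated 15 min RT with compounds, then 500 nM biotinylated H3K9 peptide and 20 uM SAM added; 2 h RT reaction. Monomethyl-H3K9 product detected by AlphaScreen with anti-H3K9me1 antibody, streptavidin donor and anti-rabbit IgG acceptor beads.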
Chain of Histone-lysine N-methyltransferase EHMT2 (Homo sapiens) (Q96KQ7 913-1193 limits assumed): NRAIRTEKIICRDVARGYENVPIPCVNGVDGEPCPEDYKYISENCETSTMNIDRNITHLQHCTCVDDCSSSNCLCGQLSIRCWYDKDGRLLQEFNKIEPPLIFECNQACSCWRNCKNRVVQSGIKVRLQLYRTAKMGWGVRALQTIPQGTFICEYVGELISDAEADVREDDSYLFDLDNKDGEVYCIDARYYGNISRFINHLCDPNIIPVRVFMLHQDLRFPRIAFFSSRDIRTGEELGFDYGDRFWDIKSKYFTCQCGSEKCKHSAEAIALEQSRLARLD
In general terms: In qHTS, concentration-response curves come from the screen itself.
On to `CC(C)Sc1oc(-c2cccs2)nc1S(=O)(=O)c1ccc(Cl)cc1`, for which the “activity, negative = inhibition” value is 12.9%.

Turning to `O=C(CCc1ccccc1)NNC(=O)c1ccc(Br)cc1`, the “activity, negative = inhibition” value is 2.57% [at 102 µM].

For `O=C(c1ccccc1)N1CCN(c2ccc([N+](=O)[O-])c(NCc3ccco3)c2)CC1`, the “activity, negative = inhibition” value was 44.5% [at 0.501 µM].

Take `COc1cnc(-c2ccccn2)nc1Oc1ccc(C(C)(C)C)cc1`: the “activity, negative = inhibition” value was 16.9% [at 102 µM].

As for `CCCN(CC1CC1)C(=S)NC(=O)c1ccccc1Br`, the “activity, negative = inhibition” value was -20%.

With `O=C(Cc1ccc(-c2ccccc2)cc1)NC(c1ccccc1)c1ccccc1`, the Potency was 7.08 µM (active).

As for `COc1ccc(CNC(=O)CSc2nc3ccccc3nc2Cc2ccccc2)cc1`, the “activity, negative = inhibition” value is 1.61%.

For the compound `Cc1nc2ccc(C(=O)N/N=C/c3ccc(O)cc3)cc2[nH]1`, the Potency is 79.4 µM (active).

With `Cc1ccc2sc(N(Cc3cccnc3)C(=O)C3COc4ccccc4O3)nc2c1C` (configuration not stated), the “activity, negative = inhibition” value is -4.67%.

With `NC(=O)NCCCC(=O)O`, the “activity, negative = inhibition” value is -0.244% [at 12.7 µM].

On to `CCCCN(CC(=O)Nc1cccc(S(=O)(=O)N2CCCC2)c1)Cc1nc2ccccc2c(=O)[nH]1`, for which the Potency was 7.94 µM (active).

As to `O=C(CCNS(=O)(=O)c1ccccc1)NCCSc1ccc(Br)cc1`, the “activity, negative = inhibition” value is 9.11%.

As to `S=C(c1ccc(-c2ccccc2)o1)N1CCCCC1`, the “activity, negative = inhibition” value was -134%.

As to `N#C/C(=C/c1ccc(N2CCCCC2)o1)C(=O)NCCc1c[nH]c2ccccc12`, the Potency is 31.6 µM (active).

As to `CC(=O)Nc1ccc(OCC(O)CN2CCN(c3ccccc3Cl)CC2)cc1` (configuration not stated), the “activity, negative = inhibition” value was 6.83%.

Consider `CCOC(=O)c1sc2nc(C)[nH]c(=O)c2c1C`, for which the “activity, negative = inhibition” value is 14.5%.

With `Cc1ccc2nc(NC(=O)c3nc(SCc4ccccc4F)ncc3Cl)sc2c1`, the “activity, negative = inhibition” value is 9.95%.

On to `CCOc1ccc(NC(=O)C2CC(=O)N=C(N)S2)cc1` (configuration not stated), for which the “activity, negative = inhibition” value is -39.6%.

As for `O=C(CCNS(=O)(=O)c1cccs1)N1CCN(c2ccc(F)cc2)CC1`, the “activity, negative = inhibition” value was 0.949%.

Turning to `Cc1ccc(Cc2nnc(SCC(=O)Nc3ccccc3C)[nH]c2=O)cc1`, the “activity, negative = inhibition” value is 1.18% [at 102 µM].

`CCOC(=O)c1c(NC(=O)C2CC=CCC2C(=O)O)sc(C)c1CC` (configuration not stated): the activity, negative = inhibition was -8.47% [at 102 µM].

Take `CCn1cc(CN2CCC(n3nccc3NC(=O)CCCc3ccccc3)CC2)c(C)n1`: the “activity, negative = inhibition” value is 20.1% [at 102 µM].

As to `O=C(NCCCc1ccccc1)c1cc(COc2c(F)cccc2F)on1`, the “activity, negative = inhibition” value is 178% [at 102 µM].

On to `Cc1ccc(S(=O)(=O)CCC(=O)Nc2nnc(CC(C)C)s2)cc1`, for which the “activity, negative = inhibition” value is 8.95% [at 102 µM].

`Cc1ccccc1C(=O)NC(=S)NC1CC1`: the activity, negative = inhibition was -4% [at 102 µM].

On to `Cc1cc(C(=O)OC(C)C(=O)Nc2cccc(S(=O)(=O)N3CCOCC3)c2)c(C)o1` (configuration not stated), for which the “activity, negative = inhibition” value is -16.9% [at 102 µM].

As to `COc1cc(Br)cc2cc(S(=O)(=O)c3ccccc3)c(=O)oc12`, the “activity, negative = inhibition” value is -44.4%.

`CN(CC(=O)Nc1c(Cl)cccc1Cl)C(=O)CC1OC(=O)c2ccccc21` (configuration not stated): the “activity, negative = inhibition” value was -2.24%.

For `COc1ccc(N2CCN(C(=O)CCc3nc(-c4ccc(C)cc4)no3)CC2)cc1`, the Potency is 31.6 µM (active).

On to `CC(=O)c1ccc(N2CCN(c3nc4c(S(=O)(=O)c5ccccc5)nnn4c4ccc(Cl)cc34)CC2)cc1`, for which the “activity, negative = inhibition” value was 6.74%.

Consider `Cc1ccc(NC(=O)COC(=O)CCc2nc3ccccc3n2-c2ccccc2)c(C)c1`, for which the “activity, negative = inhibition” value was 19.1%.

As to `N#CC1=C(N)Oc2[nH]c(=S)[nH]c(=O)c2C12C(=O)Nc1ccccc12` (configuration not stated), the Potency was 35.5 µM (active).

Regarding `Cc1ccc(NC(=O)C(=O)NCc2ccco2)c(C)c1`, the “activity, negative = inhibition” value is -4.41% [at 102 µM].

`Cc1ccccc1-c1n[nH]c(=S)n1C`: the Potency is 10 µM (active).

Take `Cc1oc(-c2ccccc2F)nc1CN1CCC(C(=O)NCCc2ccc(Cl)cc2)CC1`: the “activity, negative = inhibition” value is -33.8%.

For the compound `CN(Cc1ccccc1)S(=O)(=O)c1ccc(F)c(C(=O)Nc2cccc(Cl)c2Cl)c1`, the “activity, negative = inhibition” value is -8.99%.

In the case of `CC1=C(C(=O)OCc2ccc(C)cc2)C(c2c(Cl)cccc2Cl)CC(=O)N1` (configuration not stated), the “activity, negative = inhibition” value was 7.19%.

As for `N#Cc1c(-c2ccc(Cl)cc2)c2c([nH]c1=S)CCCC2`, the “activity, negative = inhibition” value was -10.4%.

`CCOC(=O)c1ccc(N2C(=O)CC(N3CC(C)OC(C)C3)C2=O)cc1` (configuration not stated): the “activity, negative = inhibition” value was -40.5%.

As for `CC(Oc1ccc2ccccc2c1)C(=O)NNC(=S)NC(=O)c1ccco1` (configuration not stated), the Potency was 20 µM (active).

Take `Cc1cccc(NC(=O)C2CCCN2S(=O)(=O)c2cccc3nsnc23)c1C` (configuration not stated): the “activity, negative = inhibition” value is -3.86%.

As to `C=CCn1c(-c2sc(-c3ccccc3)nc2C)n[nH]c1=S`, the Potency is 3.16 µM (active).

Consider `CCN1N=C(c2ccccc2)CCC1=O`, for which the “activity, negative = inhibition” value is 21.7% [at 0.501 µM].

Consider `O=S(=O)([N-]c1nc2ccccc2nc1-[n+]1ccc(Cc2ccccc2)cc1)c1ccc(Br)s1`, for which the Potency is 11.2 µM (active).

For `CCCCN(CC)CCCNC(=O)c1nn(C)c2c1CS(=O)(=O)c1ccccc1-2`, the “activity, negative = inhibition” value is -9.82%.

Regarding `CC1(c2nnc(Cc3ccccc3)o2)CC(c2ccccc2F)=NO1` (configuration not stated), the activity, negative = inhibition is -2.28% [at 2.33 µM].

In the case of `C/C(=N\NC(=O)c1ccccc1F)c1ccccn1`, the activity, negative = inhibition is 36.1% [at 102 µM].

In the case of `O=C(C1=C(O)C(=O)N(CCOCCO)C1c1ccccn1)c1cccs1` (configuration not stated), the Potency was 28.2 µM (active).

For the compound `Cc1c(NC(=O)CSc2nnc(-c3cccnc3)n2N)c(=O)n(-c2ccccc2)n1C`, the “activity, negative = inhibition” value was 24.5% [at 12.7 µM].

Turning to `O=C(NC1CC(=O)N(c2ccc(Cl)cc2)C1)C1CCCC1` (configuration not stated), the “activity, negative = inhibition” value is 12%.

`CCCCn1c(=S)[nH]c2ncccc2c1=O`: the “activity, negative = inhibition” value is 17.8% [at 2.33 µM].

As for `Cc1cc(C(=O)Nc2nnc(C3CC3)s2)c(C)s1`, the “activity, negative = inhibition” value is 11.4% [at 12.7 µM].

With `COc1ccc(NS(=O)(=O)c2ccc(C)c(C(=O)NCC(c3cccs3)N3CCOCC3)c2)cc1` (configuration not stated), the “activity, negative = inhibition” value was -6.36% [at 102 µM].

For `CCOc1ccc(S(=O)(=O)Nc2cccc(C(=O)NCC3(N4CCCCC4)CCCCC3)c2)cc1`, the activity, negative = inhibition is 19.1% [at 0.501 µM].

As to `CCCN(CCC)c1nc2c(C)cccn2c(=O)c1/C=C1/SC(=S)N(Cc2ccco2)C1=O`, the Potency was 39.8 µM (active).

Take `COc1cccc(NC(=O)CN(C)CC(=O)c2c(N)n(Cc3ccccc3)c(=O)n(C)c2=O)c1`: the “activity, negative = inhibition” value was -2.39% [at 2.33 µM].

`CCOC(=O)N1CCN(S(=O)(=O)c2ccc3c(c2)C(C)C(=O)N3)CC1` (configuration not stated): the activity, negative = inhibition was 14.1% [at 12.7 µM].

For the compound `CCOC(=O)CC1COCCN1C(=O)c1cc(COc2ccc(F)c(F)c2)on1` (configuration not stated), the “activity, negative = inhibition” value is -0.953% [at 102 µM].

As to `COc1ccc(C)cc1NC(=O)COCc1cc(-c2cccs2)on1`, the “activity, negative = inhibition” value is 8.56%.

Consider `CCn1ccnc1CNC(=O)CC1C(=O)NCCN1CCCc1ccccc1` (configuration not stated), for which the activity, negative = inhibition was 39.1% [at 102 µM].

On to `COc1cc(OC)c(C(=O)OCC(=O)N2CC(=O)Nc3ccccc32)cc1OC`, for which the “activity, negative = inhibition” value was 1.9% [at 102 µM].

Consider `C=CCn1c(=O)c(C(=O)NCc2ccc3c(c2)OCO3)c(O)c2ccccc21`, for which the activity, negative = inhibition was 71.8% [at 102 µM].

Source of the values: PubChem BioAssay AID504332 (National Center for Advancing Translational Sciences (NCATS), 2011).
